# Results from PubChem BioAssay AID1159580 (chemical genetic matrix, 2015).
# The whole screen tested about 5,500 compounds, of which about 2,000 (36%) were called active. About 18% were inconclusive and are not listed. This is one part of the list. A number with no mark means an inactive call. Rule as the data show it: active = normalized growth mostly below about 0.91 (no sharp cut-off); inconclusive = no clear call, values can overlap the other calls; inactive = mostly above about 0.92.
# Assay: chemical genetic growth profiling, strain panel (AID 1159580);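 also: tested at 20 µM; growth read once vehicle control cultures reached saturation at 30 °C; 1 = growth at the plate median or of vehicle wells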
# Conditions: growth OD
structure (smiles),measurement,setting,value
C#C[C@]1(OC(C)=O)CCC2C3CCC4=CC(=O)CC[C@@H]4C3CC[C@@]21C (stereo partly drawn),normalized growth,"S. cerevisiae deletion strains, locus YKL009W, strain mrt4, stronger effect = lower value",0.968
same,normalized growth,"S. cerevisiae deletion strains, locus YKL068W, stronger effect = lower value",0.973
same,normalized growth,"S. cerevisiae deletion strains, locus YKL085W, strain MDH1 (second series), stronger effect = lower value",0.967
same,normalized growth,"S. cerevisiae deletion strains, locus YKL085W, strain MDH1, stronger effect = lower value",0.967
same,normalized growth,"S. cerevisiae deletion strains, locus YKL160W, strain elf1, stronger effect = lower value",0.964
same,normalized growth,"S. cerevisiae deletion strains, locus YKL190W, strain CNB1, stronger effect = lower value",0.977
same,normalized growth,"S. cerevisiae deletion strains, locus YKR001C, strain vps1, stronger effect = lower value",0.945
same,normalized growth,"S. cerevisiae deletion strains, locus YKR026C, strain gcn3, stronger effect = lower value",0.984
same,normalized growth,"S. cerevisiae deletion strains, locus YKR091W, strain srl3, stronger effect = lower value",0.992
same,normalized growth,"S. cerevisiae deletion strains, locus YLL001W, strain dnm1, stronger effect = lower value",0.988
same,normalized growth,"S. cerevisiae deletion strains, locus YLL026W, stronger effect = lower value",0.99
same,normalized growth,"S. cerevisiae deletion strains, locus YLL041C, strain sdh2, stronger effect = lower value",0.976
same,normalized growth,"S. cerevisiae deletion strains, locus YLR027C, strain aat2, stronger effect = lower value",0.988
same,normalized growth,"S. cerevisiae deletion strains, locus YLR039C, strain RIC1, stronger effect = lower value",0.892
same,normalized growth,"S. cerevisiae deletion strains, locus YLR058C, strain SHM2, stronger effect = lower value",0.965
same,normalized growth,"S. cerevisiae deletion strains, locus YLR102C, strain apc9, stronger effect = lower value",0.975
same,normalized growth,"S. cerevisiae deletion strains, locus YLR113W, strain HOG1, stronger effect = lower value",0.93
same,normalized growth,"S. cerevisiae deletion strains, locus YLR221C, strain rsa3, stronger effect = lower value",1.02
same,normalized growth,"S. cerevisiae deletion strains, locus YLR258W, strain gsy2, stronger effect = lower value",0.965
same,normalized growth,"S. cerevisiae deletion strains, locus YLR262C, strain YPT6 (second series), stronger effect = lower value",0.991
same,normalized growth,"S. cerevisiae deletion strains, locus YLR262C, strain YPT6, stronger effect = lower value",0.842
same,normalized growth,"S. cerevisiae deletion strains, locus YLR268W, strain sec22, stronger effect = lower value",0.926
same,normalized growth,"S. cerevisiae deletion strains, locus YLR320W, strain mms22, stronger effect = lower value",0.969
same,normalized growth,"S. cerevisiae deletion strains, locus YLR330W, strain CHS5, stronger effect = lower value",0.978
same,normalized growth,"S. cerevisiae deletion strains, locus YLR342W, strain FKS1 (second series), stronger effect = lower value",0.956
same,normalized growth,"S. cerevisiae deletion strains, locus YLR342W, strain FKS1, stronger effect = lower value",0.961
same,normalized growth,"S. cerevisiae deletion strains, locus YLR357W, strain rsc2, stronger effect = lower value",0.975
same,normalized growth,"S. cerevisiae deletion strains, locus YLR370C, strain arc18, stronger effect = lower value",0.986
same,normalized growth,"S. cerevisiae deletion strains, locus YLR371W, strain rom2, stronger effect = lower value",0.983
same,normalized growth,"S. cerevisiae deletion strains, locus YLR384C, strain iki3, stronger effect = lower value",0.991
same,normalized growth,"S. cerevisiae deletion strains, locus YLR418C, strain cdc73, stronger effect = lower value",0.803 (active)
same,normalized growth,"S. cerevisiae deletion strains, locus YML016C, strain PPZ1, stronger effect = lower value",0.963
same,normalized growth,"S. cerevisiae deletion strains, locus YML032C, strain rad52, stronger effect = lower value",0.957
same,normalized growth,"S. cerevisiae deletion strains, locus YML120C, strain ndi1, stronger effect = lower value",1.02
same,normalized growth,"S. cerevisiae deletion strains, locus YML124C, strain tub3, stronger effect = lower value",0.962
same,normalized growth,"S. cerevisiae deletion strains, locus YMR058W, strain fet3, stronger effect = lower value",1
same,normalized growth,"S. cerevisiae deletion strains, locus YMR078C, strain ctf18, stronger effect = lower value",0.958
same,normalized growth,"S. cerevisiae deletion strains, locus YMR125W, strain sto1, stronger effect = lower value",0.978
same,normalized growth,"S. cerevisiae deletion strains, locus YMR129W, stronger effect = lower value",0.973
same,normalized growth,"S. cerevisiae deletion strains, locus YMR205C, strain PFK2, stronger effect = lower value",0.984
same,normalized growth,"S. cerevisiae deletion strains, locus YMR223W, strain ubp8, stronger effect = lower value",0.962
same,normalized growth,"S. cerevisiae deletion strains, locus YMR231W, strain pep5, stronger effect = lower value",1
same,normalized growth,"S. cerevisiae deletion strains, locus YMR307W, strain GAS1, stronger effect = lower value",1.08
same,normalized growth,"S. cerevisiae deletion strains, locus YNL067W, strain RPL9B, stronger effect = lower value",0.984
same,normalized growth,"S. cerevisiae deletion strains, locus YNL071W, strain lat1, stronger effect = lower value",0.986
same,normalized growth,"S. cerevisiae deletion strains, locus YNL128W, strain TEP1, stronger effect = lower value",0.977
same,normalized growth,"S. cerevisiae deletion strains, locus YNL153C, strain GIM3, stronger effect = lower value",0.974
same,normalized growth,"S. cerevisiae deletion strains, locus YNL183C, strain NPR1, stronger effect = lower value",0.927
same,normalized growth,"S. cerevisiae deletion strains, locus YNL209W, strain ssb2, stronger effect = lower value",0.983
same,normalized growth,"S. cerevisiae deletion strains, locus YNL233W, strain BNI4, stronger effect = lower value",0.977
same,normalized growth,"S. cerevisiae deletion strains, locus YNL248C, strain rpa49, stronger effect = lower value",0.963
same,normalized growth,"S. cerevisiae deletion strains, locus YNL250W, strain rad50, stronger effect = lower value",0.971
same,normalized growth,"S. cerevisiae deletion strains, locus YNL271C, strain bni1, stronger effect = lower value",0.961
same,normalized growth,"S. cerevisiae deletion strains, locus YNL298W, strain CLA4, stronger effect = lower value",0.964
same,normalized growth,"S. cerevisiae deletion strains, locus YNL307C, strain MCK1, stronger effect = lower value",0.889 (active)
same,normalized growth,"S. cerevisiae deletion strains, locus YNL322C, strain KRE1 (second series), stronger effect = lower value",0.949
same,normalized growth,"S. cerevisiae deletion strains, locus YNR049C, strain mso1, stronger effect = lower value",0.994
same,normalized growth,"S. cerevisiae deletion strains, locus YNR052C, strain pop2, stronger effect = lower value",0.932
same,normalized growth,"S. cerevisiae deletion strains, locus YOL006C, strain TOP1, stronger effect = lower value",0.867
same,normalized growth,"S. cerevisiae deletion strains, locus YOL012C, strain htz1",1
same,normalized growth,"S. cerevisiae deletion strains, locus YOL147C, strain pex11, stronger effect = lower value",0.967
same,normalized growth,"S. cerevisiae deletion strains, locus YOR001W, strain rrp6, stronger effect = lower value",1.02
same,normalized growth,"S. cerevisiae deletion strains, locus YOR061W, strain CKA2, stronger effect = lower value",0.942
same,normalized growth,"S. cerevisiae deletion strains, locus YOR069W, strain VPS5, stronger effect = lower value",0.974
same,normalized growth,"S. cerevisiae deletion strains, locus YOR070C, strain gyp1, stronger effect = lower value",0.994
same,normalized growth,"S. cerevisiae deletion strains, locus YOR080W, strain dia2, stronger effect = lower value",0.978
same,normalized growth,"S. cerevisiae deletion strains, locus YOR083W, strain WHI5, stronger effect = lower value",0.937
same,normalized growth,"S. cerevisiae deletion strains, locus YOR106W, strain vam3, stronger effect = lower value",0.982
same,normalized growth,"S. cerevisiae deletion strains, locus YOR136W, strain idh2, stronger effect = lower value",0.992
same,normalized growth,"S. cerevisiae deletion strains, locus YOR144C, strain elg1, stronger effect = lower value",0.97
same,normalized growth,"S. cerevisiae deletion strains, locus YOR184W, strain ser1, stronger effect = lower value",0.829 (active)
same,normalized growth,"S. cerevisiae deletion strains, locus YOR231W, strain MKK1, stronger effect = lower value",0.956
same,normalized growth,"S. cerevisiae deletion strains, locus YOR265W, strain rbl2, stronger effect = lower value",0.998
same,normalized growth,"S. cerevisiae deletion strains, locus YOR270C, strain vph1, stronger effect = lower value",0.996
same,normalized growth,"S. cerevisiae deletion strains, locus YOR290C, strain snf2, stronger effect = lower value",0.961
same,normalized growth,"S. cerevisiae deletion strains, locus YOR316C, strain cot1, stronger effect = lower value",0.969
same,normalized growth,"S. cerevisiae deletion strains, locus YPL051W, strain arl3, stronger effect = lower value",0.98
same,normalized growth,"S. cerevisiae deletion strains, locus YPL078C, strain atp4, stronger effect = lower value",0.968
same,normalized growth,"S. cerevisiae deletion strains, locus YPL106C, strain sse1, stronger effect = lower value",0.939
same,normalized growth,"S. cerevisiae deletion strains, locus YPL240C, strain hsp82, stronger effect = lower value",0.989
same,normalized growth,"S. cerevisiae deletion strains, locus YPL241C, strain CIN2, stronger effect = lower value",0.975
same,normalized growth,"S. cerevisiae deletion strains, locus YPL256C, strain CLN2, stronger effect = lower value",0.88
same,normalized growth,"S. cerevisiae deletion strains, locus YPR119W, strain clb2, stronger effect = lower value",0.972
same,normalized growth,"S. cerevisiae deletion strains, locus YPR141C, strain kar3, stronger effect = lower value",0.946
same,normalized growth,"S. cerevisiae deletion strains, locus YPR163C, strain tif3, stronger effect = lower value",0.966
same,normalized growth,"S. cerevisiae deletion strains, locus YPR167C, strain met16, stronger effect = lower value",0.958
same,normalized growth,"S. cerevisiae deletion strains, strain wtn01, stronger effect = lower value",0.936
same,normalized growth,"S. cerevisiae strains, strain wild type, stronger effect = lower value",0.953
